Results filed as inconclusive are left out. Active and inactive are the calls of the source. Unless noted, calls come from the whole dose curve; as a rule, active = well fitted curve in either direction with a large enough effect (not every such curve was filed as active); inconclusive = small, poorly fitted or top-dose-only effect, or another doubt; inactive = flat fitted curve, though single readings scatter.
Legend:
[1] = biological target: Lysosomal acid glucosylceramidase (Homo sapiens) (UniProt P04062); test: Glucocerebrosidase-p2 (AID 348; in the data active = potency below about 10 µM; note: potency is the fitted concentration of half-maximal effect); details: purified GBA, blue fluorogenic substrate, 40 min
Lysosomal acid glucosylceramidase (Homo sapiens), sequence (P04062 whole entry, looked up): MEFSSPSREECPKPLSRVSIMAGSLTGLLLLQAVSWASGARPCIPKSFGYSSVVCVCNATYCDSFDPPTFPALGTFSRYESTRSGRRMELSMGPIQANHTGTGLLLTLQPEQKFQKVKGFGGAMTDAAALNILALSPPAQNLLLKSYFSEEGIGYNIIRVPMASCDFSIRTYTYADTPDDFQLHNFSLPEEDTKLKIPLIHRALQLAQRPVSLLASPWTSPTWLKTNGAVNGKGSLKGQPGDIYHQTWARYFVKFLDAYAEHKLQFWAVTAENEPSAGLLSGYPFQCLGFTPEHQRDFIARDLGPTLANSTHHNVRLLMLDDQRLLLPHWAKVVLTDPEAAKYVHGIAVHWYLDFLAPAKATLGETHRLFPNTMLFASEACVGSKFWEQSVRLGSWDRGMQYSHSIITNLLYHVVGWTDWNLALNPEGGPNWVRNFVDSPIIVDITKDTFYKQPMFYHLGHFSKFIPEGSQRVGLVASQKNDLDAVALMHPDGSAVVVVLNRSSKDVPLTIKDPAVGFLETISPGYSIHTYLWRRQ
Outline: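 Compounds titrated from 0.6 nM upwards against 0.2 nM enzyme in pH 5.9 citric acid/KH2PO4, taurocholate, tween-20; blue fluorogenic substrate 80 uM, 40 min room temperature, stopped and read Ex 365/Em 440 for AC50.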

[2] = AP1 Signaling Pathway (AID 357); details: ME-180 AP-1-bla reporter, EGF-induced, beta-lactamase ratio, 5 h; at 7.69 µM (top of the series) unless noted;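 note: ME-180 reporter cells stimulated with EGF at its EC50 level; % is set by controls: 0 for no effect and ±100 for the full control effect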
Outline: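 Modulation of EGF-driven AP-1 transcription was assessed with a beta-lactamase reporter in ME-180 cells. Compound and EC50 EGF were co-incubated 5 hours at 37 °C before 2.5-hour CCF4 loading at room temperature and dual-emission reading.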

[3] = biological target: Cytochrome P450 1A2 (Homo sapiens) (UniProt P05177); test: p450-cyp1a2 (AID 410; calls by dose curve; note: potency is the fitted concentration of half-maximal effect;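 for activity change, negative = inhibition: -100% = full effect of reference inhibitor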); details: recombinant CYP1A2, luciferin-ME demethylation, luminescence; series mostly up to 57 µM
Cytochrome P450 1A2 (Homo sapiens), sequence (P05177 whole entry, looked up): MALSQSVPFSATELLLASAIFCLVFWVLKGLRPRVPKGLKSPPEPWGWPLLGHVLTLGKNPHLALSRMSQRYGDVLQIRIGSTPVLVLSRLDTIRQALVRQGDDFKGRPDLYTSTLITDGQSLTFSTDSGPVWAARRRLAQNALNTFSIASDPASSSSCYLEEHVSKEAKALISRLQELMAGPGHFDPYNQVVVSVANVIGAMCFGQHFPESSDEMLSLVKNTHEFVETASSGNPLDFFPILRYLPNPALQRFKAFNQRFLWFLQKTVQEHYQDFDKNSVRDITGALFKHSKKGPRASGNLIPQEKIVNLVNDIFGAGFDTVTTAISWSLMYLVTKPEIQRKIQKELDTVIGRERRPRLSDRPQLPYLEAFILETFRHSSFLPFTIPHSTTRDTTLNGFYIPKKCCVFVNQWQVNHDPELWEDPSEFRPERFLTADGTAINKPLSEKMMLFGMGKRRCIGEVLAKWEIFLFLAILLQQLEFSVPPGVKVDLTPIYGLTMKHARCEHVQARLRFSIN
Outline: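 Inhibition was calculated relative to 57 uM furafylline (full inhibition). The reaction used human CYP1A2 at 20nM with Luciferin-ME at its Km, 100uM, driven by an NADPH-regenerating system for 60 min at room temperature.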

[4] = NFAT Signaling Pathway (AID 444); details: Jurkat NFAT-bla M1, carbachol, beta-lactamase ratio, 5 h; at 7.69 µM (top of the series) unless noted;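 note: carbachol stimulus at about its EC50 of 1 µM final; % is set by controls: 0 for no effect and ±100 for the full control effect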
Outline: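 Jurkat cells carrying an NFAT-driven β-lactamase reporter and co-transfected muscarinic M1 receptor were treated with compound plus carbachol (1 uM final, an EC50 level) for 5 h at 37 °C. CCF4 loading followed for 1 h at RT; 460/530 nm ratio gave %activity.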

[5] = Stat Signaling Pathway (AID 446); details: ME-180 (cervical carcinoma) SIE beta-lactamase reporter, IL-6 stimulated, 5 h; at 7.69 µM (top of the series) unless noted;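 note: ME-180 cervical cancer cells given 40 pM IL-6 alongside compound; SIE-controlled beta-lactamase reporter measured as 460/530 nm FRET emission ratio; % is set by controls: 0 for no effect and ±100 for the full control effect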
Outline: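 IL-6/STAT signaling read in ME-180 cells via an SIE beta-lactamase reporter. Stimulus was 40 pM IL-6 (its AC50) for 5 hrs, so both activation and inhibition register.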

[6] = biological target: Glucocorticoid receptor (Homo sapiens) (UniProt P04150); test: GR-EFC Redistribution (AID 451; calls by dose curve; note: potency is the fitted concentration of half-maximal effect); details: CHO-K1 GR-EFC translocation, beta-gal luminescence, 2 h
Glucocorticoid receptor (Homo sapiens), sequence (P04150 whole entry, looked up, the tested form may be a part): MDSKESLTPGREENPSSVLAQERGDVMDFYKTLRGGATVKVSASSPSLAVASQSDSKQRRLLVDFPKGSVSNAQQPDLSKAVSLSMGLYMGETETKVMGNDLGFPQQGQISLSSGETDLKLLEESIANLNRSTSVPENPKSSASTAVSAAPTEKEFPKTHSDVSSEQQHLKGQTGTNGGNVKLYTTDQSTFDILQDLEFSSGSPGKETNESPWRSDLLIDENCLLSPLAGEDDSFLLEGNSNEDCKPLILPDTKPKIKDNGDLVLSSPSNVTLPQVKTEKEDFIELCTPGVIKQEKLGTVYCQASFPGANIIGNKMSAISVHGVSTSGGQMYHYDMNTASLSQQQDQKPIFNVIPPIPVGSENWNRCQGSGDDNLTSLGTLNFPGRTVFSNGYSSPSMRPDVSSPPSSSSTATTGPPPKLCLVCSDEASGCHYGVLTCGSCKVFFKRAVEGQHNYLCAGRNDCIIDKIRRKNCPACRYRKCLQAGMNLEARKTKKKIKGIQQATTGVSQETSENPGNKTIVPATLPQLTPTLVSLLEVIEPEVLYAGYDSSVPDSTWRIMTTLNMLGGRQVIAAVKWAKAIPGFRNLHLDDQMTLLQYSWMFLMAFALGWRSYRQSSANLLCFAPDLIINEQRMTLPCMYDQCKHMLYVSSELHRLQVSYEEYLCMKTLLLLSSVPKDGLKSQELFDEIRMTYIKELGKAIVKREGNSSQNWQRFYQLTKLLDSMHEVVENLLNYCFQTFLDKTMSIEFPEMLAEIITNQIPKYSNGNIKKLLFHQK
Outline: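 CHO-K1 cells stably expressing nuclear-localized β-gal enzyme acceptor and GR fused C-terminally to the enzyme donor fragment; ligand-driven nuclear translocation restores β-gal by complementation. Compounds titrated up to 46 uM final, 2 h at 37 °C; luminescence read.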

[7] = biological target: Mitogen-activated protein kinase 10 (Mus musculus) (UniProt Q61831); test: JNK3 AlphaScreen Assay (AID 530); details: JNK3 lysate, c-Jun phosphorylation; series mostly up to 57.1 µM;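 note: kinase came from lysate of stimulated human HepG2 cells; signal reports phosphorylation of biotinylated GST-cJun 1-79 at Ser73 with 10 µM ATP; % is set by controls: 0 for no effect and ±100 for the full control effect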
Outline: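 JNK3 came from HepG2 lysates pre-activated with IL-1beta and TNF-alpha and phosphorylated biotinylated GST-cJun (1-79) at 10 uM ATP, pH 7.6, room temperature. Compounds were titrated. AlphaScreen signal used anti-phospho-cJun (Ser73) antibody.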

[8] = biological target: 3',5'-cyclic-AMP phosphodiesterase 4B (Homo sapiens) (UniProt Q07343); test: qHTS Assay for Inhibitors of PDE-IV (AID 607; active = well fitted activation curve with a large enough effect in the main read-out, with a control signal flat, not every such curve was filed as active; note: % of control where 0% means no effect); details: HEK293 ACTOne CNG channel cells, membrane potential fluorescence; series mostly up to 22.9 µM
3',5'-cyclic-AMP phosphodiesterase 4B (Homo sapiens), sequence (Q07343 whole entry, looked up): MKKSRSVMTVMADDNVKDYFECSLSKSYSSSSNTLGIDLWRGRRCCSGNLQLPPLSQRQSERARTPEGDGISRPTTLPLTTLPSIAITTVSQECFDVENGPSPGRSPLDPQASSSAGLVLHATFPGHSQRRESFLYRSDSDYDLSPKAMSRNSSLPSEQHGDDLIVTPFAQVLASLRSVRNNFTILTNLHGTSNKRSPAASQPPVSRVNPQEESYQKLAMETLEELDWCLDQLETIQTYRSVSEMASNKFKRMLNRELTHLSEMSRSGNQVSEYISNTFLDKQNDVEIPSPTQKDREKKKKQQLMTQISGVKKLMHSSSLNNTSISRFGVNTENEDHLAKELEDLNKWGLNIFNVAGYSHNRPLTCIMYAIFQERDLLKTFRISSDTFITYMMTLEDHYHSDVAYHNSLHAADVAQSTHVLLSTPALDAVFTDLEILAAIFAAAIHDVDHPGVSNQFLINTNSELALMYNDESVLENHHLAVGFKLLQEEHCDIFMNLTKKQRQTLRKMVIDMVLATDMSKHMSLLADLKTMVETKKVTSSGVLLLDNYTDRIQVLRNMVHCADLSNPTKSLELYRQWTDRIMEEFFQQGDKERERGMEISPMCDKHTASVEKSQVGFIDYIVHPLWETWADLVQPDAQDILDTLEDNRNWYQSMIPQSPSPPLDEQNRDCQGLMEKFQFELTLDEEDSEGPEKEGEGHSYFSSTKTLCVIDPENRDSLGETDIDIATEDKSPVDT
Outline: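 Live HEK293 cells with a modified cyclic nucleotide-gated (CNG) channel report intracellular cAMP via membrane-potential dye fluorescence (ex 535/em 590 nm). Endogenous PDE-IV was targeted. Compounds were tested at up to 22.9 uM final; RO 20-1724 100 uM served as control.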

[9] = biological target: Cytochrome P450 3A4 (Homo sapiens) (UniProt P08684); test: qHTS Assay for Inhibitors and Substrates of Cytochrome P450 3A4 (AID 884; active = well fitted curve in the direction sought with a large enough effect; an effect the other way counts as inactive or inconclusive; note: nearly all actives have a fitted effect of over 50% in size; note: potency is the fitted concentration of half-maximal effect); details: recombinant CYP3A4, Luciferin-PPXE luminescence; series mostly up to 57.1 µM
Cytochrome P450 3A4 (Homo sapiens), sequence (P08684 whole entry, looked up): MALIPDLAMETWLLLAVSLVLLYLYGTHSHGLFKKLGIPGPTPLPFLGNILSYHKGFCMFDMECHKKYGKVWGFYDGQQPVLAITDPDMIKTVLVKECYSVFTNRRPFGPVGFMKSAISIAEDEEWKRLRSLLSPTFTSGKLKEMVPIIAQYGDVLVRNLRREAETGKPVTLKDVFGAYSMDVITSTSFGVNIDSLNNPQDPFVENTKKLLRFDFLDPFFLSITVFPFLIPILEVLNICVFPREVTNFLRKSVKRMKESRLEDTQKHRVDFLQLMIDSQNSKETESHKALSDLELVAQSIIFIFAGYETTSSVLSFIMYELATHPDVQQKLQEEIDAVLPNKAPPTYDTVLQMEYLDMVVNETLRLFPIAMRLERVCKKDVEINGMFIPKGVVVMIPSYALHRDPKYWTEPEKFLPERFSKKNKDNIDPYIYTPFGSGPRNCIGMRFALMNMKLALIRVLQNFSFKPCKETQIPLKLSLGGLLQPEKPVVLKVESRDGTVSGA
Outline: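 20 nM human CYP3A4 with 25 uM Luciferin-PPXE (at KM) in 200 mM KPO4, preincubated 10 min with compound; NADPH regeneration started a 60 min RT reaction. Luciferin detected by luminescence, normalized to 57 uM ketoconazole as full inhibition.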

[10] = biological target: Cytochrome P450 3A4 (Homo sapiens) (UniProt P08684); test: qHTS Assay for Activators of Cytochrome P450 3A4 (AID 885; active = well fitted curve in the direction sought with a large enough effect; an effect the other way counts as inactive or inconclusive; note: nearly all actives have a fitted effect of over 65% in size; note: potency is the fitted concentration of half-maximal effect); details: recombinant CYP3A4, Luciferin-PPXE luminescence, 60 min; series mostly up to 57.1 µM
Outline: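 Quantitative HTS format: compounds preincubated with 20nM human CYP3A4 and Luciferin-PPXE substrate at KM, reaction started by NADPH regeneration, stopped after 60 min, luciferase luminescence read 20 min later.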

[11] = qHTS Assay for Lipid Storage Modulators (AID 1519; calls by dose curve); details: Drosophila S3 cells, BODIPY lipid droplet/cell ratio, laser cytometry, cells loaded with oleic acid; for activity change, negative = inhibition: at 57.5 µM (top of the series)
Outline: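 Cells seeded at 5,000 per well were treated with compounds over a concentration series and loaded with oleic acid (400 uM, as added). Lipid droplet fluorescence (488 nm excitation, 500-530 nm channel) was read by laser-scanning cytometry and normalized to 20 uM Triacsin C.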

[12] = Primary qHTS for small molecule stabilizers of the endoplasmic reticulum resident proteome: Secreted ER Calcium Modulated Protein (SERCaMP) assay (AID 1508630; active = well fitted curve in the direction sought with a large enough effect; an effect the other way counts as inactive or inconclusive; note: % is set by controls: 0 for no effect and ±100 for the full control effect); details: SH-SY5Y GLuc-SERCaMP (Gaussia luciferase released on ER calcium loss) secretion, thapsigargin, luminescence; series mostly up to 38.4 µM
Outline: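 GLuc-SERCaMP-expressing SH-SY5Y cells, pretreated 16 h with compound, are challenged with thapsigargin to empty ER calcium stores; after 4 h, coelenterazine is added directly to the medium and luminescence is imaged.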

[13] = biological target: Cytochrome P450 2C9 (Homo sapiens) (UniProt P11712); test: qHTS Assay for Inhibitors and Substrates of Cytochrome P450 2C9 (AID 883; active = well fitted curve in the direction sought with a large enough effect; an effect the other way counts as inactive or inconclusive; note: nearly all actives have a fitted effect of over 60% in size; note: potency is the fitted concentration of half-maximal effect); details: recombinant CYP2C9, luciferin-H luminescence, 60 min; series mostly up to 57.1 µM
Cytochrome P450 2C9 (Homo sapiens), sequence (P11712 whole entry, looked up): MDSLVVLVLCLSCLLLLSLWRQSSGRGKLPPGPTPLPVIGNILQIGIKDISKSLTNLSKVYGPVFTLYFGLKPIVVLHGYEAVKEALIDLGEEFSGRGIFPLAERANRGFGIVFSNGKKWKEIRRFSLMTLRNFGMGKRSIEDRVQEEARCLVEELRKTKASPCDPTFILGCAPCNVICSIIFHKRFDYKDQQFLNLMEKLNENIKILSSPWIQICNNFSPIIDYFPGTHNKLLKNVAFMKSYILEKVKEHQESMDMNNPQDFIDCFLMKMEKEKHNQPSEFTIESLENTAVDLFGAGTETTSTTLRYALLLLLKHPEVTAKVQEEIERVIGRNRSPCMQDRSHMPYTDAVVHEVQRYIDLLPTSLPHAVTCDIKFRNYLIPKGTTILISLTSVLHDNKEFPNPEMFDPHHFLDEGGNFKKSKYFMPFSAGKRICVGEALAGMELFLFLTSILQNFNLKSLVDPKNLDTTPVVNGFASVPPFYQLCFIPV
Outline: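 Human CYP2C9 (10nM) hydroxylated Luciferin-H (100uM, at its KM) to luciferin in 25mM KPO4. Compound was preincubated 10 min at 37C, then NADPH regeneration started a 60 min reaction at 37C. Luminescence was read after detection reagent, normalized to 57uM sulphaphenazole.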

[14] = biological target: Cytochrome P450 2C19 (Homo sapiens) (UniProt P33261); test: qHTS Assay for Inhibitors and Substrates of Cytochrome P450 2C19 (AID 899; active = well fitted curve in the direction sought with a large enough effect; an effect the other way counts as inactive or inconclusive; note: % is set by controls: 0 for no effect and ±100 for the full control effect; nearly all actives have a fitted effect of over 60% in size); details: recombinant CYP2C19, luciferin-H EGE luminescence; series mostly up to 57.1 µM
Cytochrome P450 2C19 (Homo sapiens), sequence (P33261 whole entry, looked up): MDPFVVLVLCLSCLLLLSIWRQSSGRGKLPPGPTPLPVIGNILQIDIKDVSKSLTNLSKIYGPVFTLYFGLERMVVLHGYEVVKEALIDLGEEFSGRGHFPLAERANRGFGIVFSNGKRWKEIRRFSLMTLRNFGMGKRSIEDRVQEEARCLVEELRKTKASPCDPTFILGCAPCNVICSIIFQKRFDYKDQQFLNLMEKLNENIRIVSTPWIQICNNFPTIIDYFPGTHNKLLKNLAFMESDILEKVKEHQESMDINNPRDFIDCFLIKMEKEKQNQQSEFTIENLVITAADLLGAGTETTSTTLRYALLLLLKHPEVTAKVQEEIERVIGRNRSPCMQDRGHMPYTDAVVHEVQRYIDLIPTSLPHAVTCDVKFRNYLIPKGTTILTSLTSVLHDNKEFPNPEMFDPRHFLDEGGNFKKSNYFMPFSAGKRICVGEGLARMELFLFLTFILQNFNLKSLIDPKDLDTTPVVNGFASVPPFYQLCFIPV
Outline: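 Human CYP2C19 (5nM) with Luciferin-H EGE at 10uM (its KM) in 50mM KPO4 was preincubated with compound for 10 min at 37C. NADPH regeneration started a 60 min 37C reaction. Luciferin was read by luminescence, normalized to 57uM ketoconazole.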

[15] = biological target: Cytochrome P450 2D6 (Homo sapiens) (UniProt P10635); test: qHTS Assay for Inhibitors and Substrates of Cytochrome P450 2D6 (AID 891; active = well fitted curve in the direction sought with a large enough effect; an effect the other way counts as inactive or inconclusive; note: potency is the fitted concentration of half-maximal effect; nearly all actives have a fitted effect of over 60% in size); details: recombinant CYP2D6, luciferin-ME EGE luminescence; series mostly up to 57.1 µM
Cytochrome P450 2D6 (Homo sapiens), sequence (P10635 whole entry, looked up): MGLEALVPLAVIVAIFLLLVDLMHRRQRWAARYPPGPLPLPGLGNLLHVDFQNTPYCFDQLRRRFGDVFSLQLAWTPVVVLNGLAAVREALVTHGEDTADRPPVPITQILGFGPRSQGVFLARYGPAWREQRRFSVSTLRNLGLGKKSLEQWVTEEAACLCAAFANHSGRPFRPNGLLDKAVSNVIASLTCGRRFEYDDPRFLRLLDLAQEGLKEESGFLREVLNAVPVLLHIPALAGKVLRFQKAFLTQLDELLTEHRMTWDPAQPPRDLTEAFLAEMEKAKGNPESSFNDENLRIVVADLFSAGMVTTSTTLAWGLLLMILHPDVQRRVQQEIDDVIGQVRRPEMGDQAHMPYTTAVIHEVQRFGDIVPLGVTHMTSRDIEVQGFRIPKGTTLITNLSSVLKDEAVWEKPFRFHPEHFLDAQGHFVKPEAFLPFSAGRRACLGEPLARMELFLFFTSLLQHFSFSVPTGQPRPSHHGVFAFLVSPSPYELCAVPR
Outline: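 Human CYP2D6 (5 nM) with 30 uM Luciferin-ME EGE (at Km) in 100 mM KPO4, compound preincubated 10 min, then NADPH regeneration system for 60 min at room temperature. Luciferin read by luminescence; normalized to 1.43 uM quinidine.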

[16] = measured here: cell count channel max response
[17] = measured here: lipid channel max response

O=C(c1cc(C(F)(F)F)cc(C(F)(F)F)c1)N1CCC2(CC1)CN(c1ccccc1)C2
inactive: Potency [1] > 11.4 µM | activity change, negative = inhibition [2] 29.9% | Potency [3] | activity change, negative = inhibition [4] -25.4% | activity, negative = inhibition [5] 2.58% | Potency [6] > 46 µM | outcome [7] | Potency [8] | Potency [9] | activity change, negative = inhibition [11] -8.64% | Potency [12]
-1.3%: max response [11, 17]
active: Potency [10] 3.98 µM
5.35%: max response [11, 16]

CS(=O)(=O)N1CCC2(CCN(c3cccc(-c4ccccc4)c3)CC2)CC1
19.1%: max response [11, 16]
inactive: Potency [1] > 11.4 µM | activity change, negative = inhibition [2] -1.25% | Potency [3] | activity change, negative = inhibition [4] 10.1% | activity, negative = inhibition [5] -21% | Potency [6] > 46 µM | outcome [7] | Potency [8] | Potency [13] | Potency [14] | activity change, negative = inhibition [11] -1.6% | Potency [12]
18.7%: max response [11, 17]

O=C(c1cc(C(F)(F)F)cc(C(F)(F)F)c1)N1CCC2(CCN(Cc3nccs3)CC2)CC1
21.6%: max response [11, 17]
inactive: Potency [1] > 11.4 µM | activity change, negative = inhibition [2] -2.3% | Potency [3] | activity change, negative = inhibition [4] -17.7% | activity, negative = inhibition [5] -29.1% | Potency [6] > 46 µM | outcome [7] | Potency [8] | Potency [9] | activity change, negative = inhibition [11] 1.84% | Potency [12]
16.9%: max response [11, 16]

COc1ccc(NC(=O)N2CCC3(CC2)CCN(C(=O)c2cnccn2)CC3)cc1
7.1%: max response [11, 16]
18.9%: max response [11, 17]
inactive: Potency [1] > 11.4 µM | activity change, negative = inhibition [2] -11.1% | activity change, negative = inhibition [4] 9.86% | activity, negative = inhibition [5] 0.353% | Potency [6] > 46 µM | outcome [7] | Potency [8] | activity change, negative = inhibition [11] 7.44% | Potency [12]
active: Potency [3] 10 µM

Cc1noc(C)c1C(=O)N1CCC[C@@]2(CCN(c3ccccc3)C2)C1
14.8%: max response [11, 17]
inactive: Potency [1] > 11.4 µM | activity change, negative = inhibition [2] -7.05% | activity change, negative = inhibition [4] -18.1% | activity, negative = inhibition [5] 3.26% | Potency [6] > 46 µM | outcome [7] | Potency [8] | Potency [10] | activity change, negative = inhibition [11] -2.45% | Potency [12]
active: Potency [3] 25.1 µM | Potency [9] 5.01 µM
13.4%: max response [11, 16]

O=C(c1csnn1)N1CCC2(CC1)CN(c1ccccn1)C2
inactive: Potency [1] > 11.4 µM | activity change, negative = inhibition [2] -7.48% | Potency [3] | activity change, negative = inhibition [4] -19.4% | activity, negative = inhibition [5] -1.49% | Potency [6] > 46 µM | outcome [7] | Potency [8] | Potency [9] | activity change, negative = inhibition [11] 4.89% | Potency [12]
22.2%: max response [11, 17]
active: Potency [10] 25.1 µM
15.6%: max response [11, 16]

O=C(c1ccncc1)N1CCC2(CC1)CN(c1ccccc1)C2
18.7%: max response [11, 17]
9.42%: max response [11, 16]
active: Potency [13] 2.51 µM | Potency [15] 7.94 µM
inactive: Potency [1] > 11.4 µM | activity change, negative = inhibition [2] -2.66% | Potency [3] | activity change, negative = inhibition [4] 4.65% | activity, negative = inhibition [5] 3.39% | Potency [6] > 46 µM | outcome [7] | Potency [8] | activity change, negative = inhibition [11] 6.84% | Potency [12]
